From article PMC7862700, “An all-to-all approach to the identification of sequence-specific readers for epigenetic DNA modifications on cytosine”

What was measured:
Test in all cases: DAPPL (digital affinity profiling via proximity ligation, sequencing); 10 mM Tris-HCl pH 7.5, 50 mM NaCl, 1 mM DTT, 4% glycerol, room temperature, 30 min; GST-TFs on glutathione beads, 16-mer random dsDNA library, 0.1% formaldehyde crosslink after washing; high values mean tight binding
Conditions in all cases: protein: recombinant; tags: N-terminal GST; dsDNA, one strand shown
FLI1 = biological target: T1, FLI1 (Homo sapiens, UniProt Q01543 1-452)
T1 sequence: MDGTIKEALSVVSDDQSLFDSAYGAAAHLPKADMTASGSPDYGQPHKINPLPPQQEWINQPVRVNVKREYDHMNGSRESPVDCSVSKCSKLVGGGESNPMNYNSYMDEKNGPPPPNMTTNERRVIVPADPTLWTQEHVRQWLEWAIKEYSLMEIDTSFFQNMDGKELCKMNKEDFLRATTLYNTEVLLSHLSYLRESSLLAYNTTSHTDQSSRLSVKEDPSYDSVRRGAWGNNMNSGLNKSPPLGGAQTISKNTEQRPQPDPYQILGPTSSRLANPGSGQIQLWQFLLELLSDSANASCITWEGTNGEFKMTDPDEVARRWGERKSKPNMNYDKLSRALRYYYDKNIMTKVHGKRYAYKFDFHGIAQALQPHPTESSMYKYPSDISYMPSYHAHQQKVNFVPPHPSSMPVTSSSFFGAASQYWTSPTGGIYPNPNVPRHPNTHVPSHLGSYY
How it was run: (§1)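 Human transcription factors were made in yeast as GST fusions, captured on glutathione beads and barcoded with DNA. With a tag-only sample included, the pool was incubated with 200 nmole of a random double-stranded 16-mer DNA library in Tris/NaCl/DTT/glycerol buffer at room temperature for 30 min, then crosslinked with 0.1% formaldehyde after washing, ligated by proximity, amplified and sequenced. For binding signal, each hexamer's read frequency for a factor is divided by its frequency for the tag-only sample.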

ELK1 = biological target: T2, ELK1 (Homo sapiens, UniProt P19419 1-428)
T2 sequence: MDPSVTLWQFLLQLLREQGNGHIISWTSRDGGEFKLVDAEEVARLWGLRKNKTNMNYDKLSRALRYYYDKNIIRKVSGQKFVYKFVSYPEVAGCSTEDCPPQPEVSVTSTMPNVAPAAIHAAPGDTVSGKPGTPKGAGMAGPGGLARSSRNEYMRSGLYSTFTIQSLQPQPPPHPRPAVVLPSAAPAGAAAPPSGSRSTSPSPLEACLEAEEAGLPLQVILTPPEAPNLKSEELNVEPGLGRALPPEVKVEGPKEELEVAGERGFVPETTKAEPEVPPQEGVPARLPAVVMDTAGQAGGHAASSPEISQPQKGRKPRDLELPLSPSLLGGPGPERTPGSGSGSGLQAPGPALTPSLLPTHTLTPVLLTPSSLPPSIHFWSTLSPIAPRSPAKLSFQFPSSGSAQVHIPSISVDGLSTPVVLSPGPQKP
How it was run: as §1

GABPA = biological target: T3, GABPA (Homo sapiens, UniProt Q06546 1-454)
T3 sequence: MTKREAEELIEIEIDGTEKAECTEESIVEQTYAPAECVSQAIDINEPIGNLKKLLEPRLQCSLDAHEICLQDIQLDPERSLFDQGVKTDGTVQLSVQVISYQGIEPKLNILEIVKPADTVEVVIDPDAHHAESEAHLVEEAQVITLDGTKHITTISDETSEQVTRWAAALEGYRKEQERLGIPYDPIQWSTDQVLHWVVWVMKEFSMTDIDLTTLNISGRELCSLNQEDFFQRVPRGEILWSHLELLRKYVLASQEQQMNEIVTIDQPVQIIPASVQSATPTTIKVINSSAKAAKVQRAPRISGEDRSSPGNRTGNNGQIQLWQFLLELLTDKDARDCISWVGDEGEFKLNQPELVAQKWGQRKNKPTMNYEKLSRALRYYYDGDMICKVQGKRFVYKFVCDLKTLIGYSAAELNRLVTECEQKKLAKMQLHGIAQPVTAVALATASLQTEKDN
How it was run: as §1

ELF1 = ELF1 (Homo sapiens, UniProt P32519 1-619)
How it was run: as §1

EHF = biological target: T4, EHF (Homo sapiens, UniProt Q9NZC4 1-300)
T4 sequence: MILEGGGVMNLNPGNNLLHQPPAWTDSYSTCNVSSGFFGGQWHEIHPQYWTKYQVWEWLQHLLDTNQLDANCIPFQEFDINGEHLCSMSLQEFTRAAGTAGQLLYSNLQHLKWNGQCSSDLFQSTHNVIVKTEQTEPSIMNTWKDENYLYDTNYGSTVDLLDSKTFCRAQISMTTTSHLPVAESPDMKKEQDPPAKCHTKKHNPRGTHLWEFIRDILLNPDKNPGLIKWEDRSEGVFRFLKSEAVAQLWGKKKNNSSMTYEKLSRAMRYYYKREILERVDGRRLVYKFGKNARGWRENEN
How it was run: as §1

ELK3 = biological target: T5, ELK3 (Homo sapiens, UniProt P41970 1-407)
T5 sequence: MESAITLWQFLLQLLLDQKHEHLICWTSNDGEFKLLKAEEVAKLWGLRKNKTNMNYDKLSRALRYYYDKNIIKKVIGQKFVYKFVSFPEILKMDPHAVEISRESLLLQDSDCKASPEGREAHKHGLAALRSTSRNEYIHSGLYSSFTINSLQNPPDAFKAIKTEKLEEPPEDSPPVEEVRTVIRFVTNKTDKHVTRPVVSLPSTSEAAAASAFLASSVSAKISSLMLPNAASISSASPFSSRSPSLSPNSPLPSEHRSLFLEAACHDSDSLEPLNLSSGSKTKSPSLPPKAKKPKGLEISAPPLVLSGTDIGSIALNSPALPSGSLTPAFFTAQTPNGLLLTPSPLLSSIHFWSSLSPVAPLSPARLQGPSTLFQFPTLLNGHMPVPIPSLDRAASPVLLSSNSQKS
How it was run: as §1

ELF4 = ELF4 (Homo sapiens, UniProt Q99607 1-663)
How it was run: as §1

ELK4 = biological target: T6, ELK4 (Homo sapiens, UniProt P28324-2 1-405)
T6 sequence: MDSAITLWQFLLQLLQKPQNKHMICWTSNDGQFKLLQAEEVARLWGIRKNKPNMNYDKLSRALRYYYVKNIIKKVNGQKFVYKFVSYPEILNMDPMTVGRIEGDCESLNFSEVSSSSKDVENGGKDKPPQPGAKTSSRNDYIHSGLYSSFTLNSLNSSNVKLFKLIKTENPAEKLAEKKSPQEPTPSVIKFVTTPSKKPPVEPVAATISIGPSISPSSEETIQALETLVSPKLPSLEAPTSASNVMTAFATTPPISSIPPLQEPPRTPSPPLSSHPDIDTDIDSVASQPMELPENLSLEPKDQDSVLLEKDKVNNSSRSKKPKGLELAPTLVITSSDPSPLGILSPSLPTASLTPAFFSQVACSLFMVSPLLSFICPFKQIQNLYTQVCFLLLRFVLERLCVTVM
How it was run: as §1

ERF = biological target: T7, ERF (Homo sapiens, UniProt P50548 1-548)
T7 sequence: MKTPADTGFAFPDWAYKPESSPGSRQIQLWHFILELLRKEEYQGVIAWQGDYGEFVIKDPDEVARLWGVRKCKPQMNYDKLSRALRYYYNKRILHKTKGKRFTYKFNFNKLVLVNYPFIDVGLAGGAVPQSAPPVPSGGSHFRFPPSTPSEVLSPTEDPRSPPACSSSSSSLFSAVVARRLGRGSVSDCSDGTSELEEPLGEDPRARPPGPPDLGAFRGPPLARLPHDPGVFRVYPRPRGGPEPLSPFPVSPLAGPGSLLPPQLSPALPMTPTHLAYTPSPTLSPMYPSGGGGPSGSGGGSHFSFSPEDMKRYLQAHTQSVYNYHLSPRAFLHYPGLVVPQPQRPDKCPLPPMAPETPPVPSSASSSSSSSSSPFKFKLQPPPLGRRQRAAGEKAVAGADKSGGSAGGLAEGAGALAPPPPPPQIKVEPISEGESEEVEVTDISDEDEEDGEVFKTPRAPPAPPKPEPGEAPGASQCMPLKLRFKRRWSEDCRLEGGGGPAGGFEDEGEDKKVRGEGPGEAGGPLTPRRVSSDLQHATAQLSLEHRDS
How it was run: as §1

ETV3L = biological target: T8, ETV3L (Homo sapiens, UniProt Q6ZN32 1-361)
T8 sequence: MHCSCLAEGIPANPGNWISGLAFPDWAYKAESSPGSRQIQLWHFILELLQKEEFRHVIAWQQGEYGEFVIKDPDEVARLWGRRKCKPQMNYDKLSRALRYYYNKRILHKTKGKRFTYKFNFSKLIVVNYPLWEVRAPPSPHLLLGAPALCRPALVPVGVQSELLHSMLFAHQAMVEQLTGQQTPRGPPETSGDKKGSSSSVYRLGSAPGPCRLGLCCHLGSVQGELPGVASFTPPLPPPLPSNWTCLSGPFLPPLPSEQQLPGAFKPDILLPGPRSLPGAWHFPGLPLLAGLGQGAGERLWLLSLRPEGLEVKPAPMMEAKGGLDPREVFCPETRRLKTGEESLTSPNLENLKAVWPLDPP
How it was run: as §1

ETS2 = biological target: T9, ETS2 (Homo sapiens, UniProt P15036 1-469)
T9 sequence: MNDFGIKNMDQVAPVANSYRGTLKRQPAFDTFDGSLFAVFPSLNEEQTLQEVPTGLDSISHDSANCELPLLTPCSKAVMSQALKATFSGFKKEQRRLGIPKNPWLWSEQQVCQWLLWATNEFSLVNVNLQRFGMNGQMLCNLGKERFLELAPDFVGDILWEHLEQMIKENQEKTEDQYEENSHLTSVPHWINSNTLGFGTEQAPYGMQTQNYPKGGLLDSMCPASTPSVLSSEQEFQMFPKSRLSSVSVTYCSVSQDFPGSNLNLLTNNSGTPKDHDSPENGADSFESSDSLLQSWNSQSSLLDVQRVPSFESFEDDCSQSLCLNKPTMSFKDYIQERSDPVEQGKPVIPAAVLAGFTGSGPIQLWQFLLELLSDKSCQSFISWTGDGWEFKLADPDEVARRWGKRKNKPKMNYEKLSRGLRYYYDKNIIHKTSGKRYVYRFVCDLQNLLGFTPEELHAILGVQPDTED
How it was run: as §1

ETV3 = biological target: T10, ETV3 (Homo sapiens, UniProt P41162-2 1-143)
T10 sequence: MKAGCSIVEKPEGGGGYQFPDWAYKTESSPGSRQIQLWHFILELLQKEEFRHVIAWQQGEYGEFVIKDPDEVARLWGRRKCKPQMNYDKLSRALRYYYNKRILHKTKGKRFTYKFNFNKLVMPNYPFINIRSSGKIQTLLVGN
How it was run: as §1

Chain of ELF4 (Q99607 whole entry): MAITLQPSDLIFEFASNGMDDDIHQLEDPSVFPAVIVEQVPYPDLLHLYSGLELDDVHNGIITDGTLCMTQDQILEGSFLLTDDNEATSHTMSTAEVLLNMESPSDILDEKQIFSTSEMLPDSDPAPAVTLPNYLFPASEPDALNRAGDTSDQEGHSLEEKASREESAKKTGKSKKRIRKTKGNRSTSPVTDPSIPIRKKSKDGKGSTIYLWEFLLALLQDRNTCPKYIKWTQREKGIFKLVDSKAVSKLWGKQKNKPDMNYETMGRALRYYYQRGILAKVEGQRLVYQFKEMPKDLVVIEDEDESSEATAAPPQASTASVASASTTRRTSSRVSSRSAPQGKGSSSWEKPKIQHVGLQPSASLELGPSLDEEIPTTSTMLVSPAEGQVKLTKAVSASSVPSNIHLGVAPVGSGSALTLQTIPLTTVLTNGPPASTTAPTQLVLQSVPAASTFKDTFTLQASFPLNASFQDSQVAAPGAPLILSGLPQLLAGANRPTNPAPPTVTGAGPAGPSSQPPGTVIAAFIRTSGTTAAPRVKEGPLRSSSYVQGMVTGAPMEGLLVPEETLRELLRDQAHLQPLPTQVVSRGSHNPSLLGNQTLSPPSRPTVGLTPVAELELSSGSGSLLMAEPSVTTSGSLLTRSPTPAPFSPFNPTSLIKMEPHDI
Chain of ELF1 (P32519 whole entry): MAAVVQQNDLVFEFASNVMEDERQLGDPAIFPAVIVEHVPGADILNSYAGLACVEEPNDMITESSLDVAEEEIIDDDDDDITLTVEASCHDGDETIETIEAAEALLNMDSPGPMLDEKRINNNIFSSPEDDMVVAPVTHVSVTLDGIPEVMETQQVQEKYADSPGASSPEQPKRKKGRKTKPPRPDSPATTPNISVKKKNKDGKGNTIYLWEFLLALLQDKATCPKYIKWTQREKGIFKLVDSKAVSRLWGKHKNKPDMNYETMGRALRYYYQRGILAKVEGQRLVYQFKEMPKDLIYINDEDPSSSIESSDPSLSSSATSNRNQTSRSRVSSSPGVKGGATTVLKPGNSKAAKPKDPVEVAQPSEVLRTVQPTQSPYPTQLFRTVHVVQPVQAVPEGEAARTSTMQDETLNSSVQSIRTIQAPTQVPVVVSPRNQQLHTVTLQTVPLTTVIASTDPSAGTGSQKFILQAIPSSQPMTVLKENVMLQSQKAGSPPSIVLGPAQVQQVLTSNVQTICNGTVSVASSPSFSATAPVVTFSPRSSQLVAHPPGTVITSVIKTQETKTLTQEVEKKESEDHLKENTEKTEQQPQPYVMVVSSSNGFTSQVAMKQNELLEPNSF

GCCGCA
binding signal (FLI1): 1.01 fold enrichment (6-mer frequency, TF over GST control)
binding signal (ELK1): 1.03 fold enrichment (6-mer frequency, TF over GST control)
binding signal (GABPA): 1.02 fold enrichment (6-mer frequency, TF over GST control)
binding signal (ELF1): 1.04 fold enrichment (6-mer frequency, TF over GST control)
binding signal (EHF): 1.04 fold enrichment (6-mer frequency, TF over GST control)
binding signal (ELK3): 1.04 fold enrichment (6-mer frequency, TF over GST control)
binding signal (ELF4): 1.04 fold enrichment (6-mer frequency, TF over GST control)
binding signal (ELK4): 1.04 fold enrichment (6-mer frequency, TF over GST control)
binding signal (ERF): 1.07 fold enrichment (6-mer frequency, TF over GST control)
binding signal (ETV3L): 1.04 fold enrichment (6-mer frequency, TF over GST control)
binding signal (ETS2): 1 fold enrichment (6-mer frequency, TF over GST control)
binding signal (ETV3): 1 fold enrichment (6-mer frequency, TF over GST control)
